Screening results from PubChem BioAssay.
LmPK inhibitor: inhibitors of Leishmania mexicana pyruvate kinase. Q27686. purified LmPK, Kinase-Glo ATP luminescence, 1 h. Potency, µM (series often up to 57.5 µM), hits mostly inhibitors. actives 0.37% (n = 290,000). AID 1721
Target sequence (Q27686 whole entry, looked up): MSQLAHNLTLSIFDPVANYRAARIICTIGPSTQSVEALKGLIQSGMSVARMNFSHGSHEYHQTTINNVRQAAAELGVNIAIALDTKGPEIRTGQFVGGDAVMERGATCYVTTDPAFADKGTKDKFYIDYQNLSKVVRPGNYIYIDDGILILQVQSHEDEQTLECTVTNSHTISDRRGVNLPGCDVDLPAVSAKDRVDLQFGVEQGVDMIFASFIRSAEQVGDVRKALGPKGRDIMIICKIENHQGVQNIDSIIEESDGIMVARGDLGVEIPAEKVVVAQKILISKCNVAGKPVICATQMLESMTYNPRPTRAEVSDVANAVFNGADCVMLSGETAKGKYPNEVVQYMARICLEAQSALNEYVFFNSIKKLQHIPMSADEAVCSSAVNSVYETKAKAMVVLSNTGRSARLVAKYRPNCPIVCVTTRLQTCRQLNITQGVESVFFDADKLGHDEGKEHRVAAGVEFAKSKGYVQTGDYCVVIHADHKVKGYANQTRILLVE
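Purified LmPK (0.1 nM) with 0.5 mM PEP and 0.1 mM ADP in imidazole buffer pH 7.2 with MgCl2/KCl, 1 h at room temperature. ATP formed was read by luciferase luminescence and normalized to no-enzyme and uninhibited controls.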
TbPYK inhibitor: inhibitors of Trypanosoma brucei pyruvate kinase; Q57TT1; TbPYK enzyme, Kinase-Glo Plus ATP luminescence, 45 min; Potency, µM (top dose mostly 76.8 µM), actives largely listed as inhibitors; actives 0.12% (n = 410,000); further: nearly all actives have a fitted effect of over 50% in size
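Luminescence from Kinase-Glo Plus, added after a 45-minute room-temperature reaction, served as the end-point read-out. The enzyme and substrate were preincubated with compound before ADP (130 uM final) initiated turnover. Concentration-effect curves came from normalized qHTS data.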
CHX counter: affects cycloheximide protein synthesis inhibition readout, counter-screen | cell reporter, cycloheximide protein synthesis inhibition counterscreen | AID 2314 | max response, % | actives 12% (n = 300,000); in the data active means max response mostly above about 13%, no sharp cut-off; inactive means mostly below about 14%; further: read at 38.3 µM for the half of the compounds with a filed dose
Giardia FBPA inh-1: Giardia lamblia aldolase inhibition; AID 2451; purified Giardia FBPA; A8B2U2; actives 0.71% (n = 290,000); Potency, µM (titrated, usually from 59.6 µM), usual class: inhibitors; further: nearly all actives have a fitted effect of over 55% in size
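Giardia FBPA (40 nM reagent) was preincubated 10 min at RT with compound (up to 57.5 uM final), then substrate plus GAPDH/TPI/NAD/arsenate coupling system with diaphorase/resazurin was added; resorufin fluorescence (525/598 nm) was read after 20 min.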
Sm TGR block: S. mansoni TGR enzyme inhibition; Q962Y6; purified TGR, DTNB reduction, TNB absorbance 405 nm; Potency, µM (doses to about 114 µM), hits mostly inhibitors; actives 3% (n = 360,000); AID 485364; further: nearly all actives have a fitted effect of over 60% in size
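TGR 20 nM + NADPH 100 uM (dispensed conc.), cpd preinc 15 min RT; start with NADPH (500 uM addition) then DTNB (15 mM addition). Kinetic TNB absorbance, 405 nm filter. Four-parameter Hill fit across titration.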
Shiga inhibitor: inhibitors of Shiga toxin in Vero cells | actives 9.2% (n = 290,000) | Vero cells, Shiga toxin protein synthesis inhibition reporter | inhibition, % at 38.7 µM; in the data active means inhibition mostly above about 28%, no sharp cut-off; inactive means mostly below about 43%
Giardia growth: blocks growth of Giardia lamblia trophozoites; shares compounds with Giardia FBPA inh-1; Giardia lamblia trophozoite growth inhibition; Potency, µM (titrated, usually from 57.5 µM), usual class: inhibitors; actives 5% (n = 1,500);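 further: trophozoites exposed to compound for 48 h at 37 °C; nearly all actives have a fitted effect of over 70% in size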
Mammalian tox: mammalian cytotoxicity of Giardia aldolase inhibitor hits | actives 4% (n = 1,500) | Potency, µM (highest dose often 57.5 µM), most hits filed as inhibitors | mammalian cell viability counter-screen, qHTS | shares compounds with Giardia FBPA inh-1;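 further: Chinese hamster ovary cells used as mammalian cytotoxicity surrogate; viability measured as cellular ATP by luminescence; compound exposure lasted 48 h before reading; nearly all actives have a fitted effect of over 60% in size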
Giardia FBPA inh-2: confirmation of Giardia fructose-bisphosphate aldolase inhibitors; Potency, µM (titrated, usually from 57.5 µM), hits mostly inhibitors; shares compounds with Giardia FBPA inh-1; AID 2787; actives 5% (n = 1,500); purified Giardia aldolase enzyme activity, qHTS; further: nearly all actives have a fitted effect of over 45% in size
Rabbit aldolase: rabbit FBP aldolase inhibition by Giardia aldolase hits. shares compounds with Giardia FBPA inh-1. Rabbit muscle FBPA enzyme inhibition, selectivity counter-screen. Potency, µM (top dose mostly 57.5 µM), actives largely listed as inhibitors. actives 4% (n = 1,500); further: nearly all actives have a fitted effect of over 60% in size
GAPDH counter: GAPDH inhibition flagged for Giardia aldolase hits | GAPDH coupling enzyme counterscreen, biochemical, qHTS | AID 2795 | actives 6% (n = 1,500) | shares compounds with Giardia FBPA inh-1 | Potency, µM (highest dose often 57.5 µM), most hits filed as inhibitors; further: nearly all actives have a fitted effect of over 55% in size
A number is an active result; – = inactive; ? = inconclusive; · = no result given; [ ] = another dose, or the depositor's remark. This excerpt belongs to a sample that is enriched for hits. Unless noted, the call rests on the fitted dose curve; in most records, active means well fitted curve in the direction sought with a large enough effect; inconclusive means small, poorly fitted or top-dose-only effect, or another doubt; inactive means no such curve, though single readings can be large; an effect the other way counts as inactive or inconclusive.

SMILES	LmPK inhibitor	TbPYK inhibitor	CHX counter	Giardia FBPA inh-1	Sm TGR block	Shiga inhibitor	Giardia growth	Mammalian tox	Giardia FBPA inh-2	Rabbit aldolase	GAPDH counter
CN(C)CCCCOc1ccccc1F	–	–	–	20µM	–	–	?	–	–	–	–
CC(C)CC(=O)N1CCC(N(CCc2ccccc2)Cc2ccccc2)CC1	–	–	–	25µM	–	–	–	–	–	–	–
COc1ccc(CN(CC(=O)NCc2ccccc2)C(=O)CCC(=O)Nc2nccs2)cc1	–	–	–	–	–	–	·	·	·	·	·
NC(=O)NC(=O)CC1S/C(=N/N=C2\CSC(=O)N2)NC1=O (stereo not drawn)	–	–	–	13µM	–	–	–	–	–	–	–
CCN1CCN(CC(=O)Nc2cc(C(F)(F)F)ccc2OCCOC)CC1	–	–	–	6.3µM	–	–	–	–	–	–	–
Cn1[nH]c(-c2ccccc2)c(/C=N/O)c1=O	–	–	–	16µM	–	–	–[10.4 µM]	–	–	–	–
C=CCC(O)(/C=C/c1ccccc1)c1ccccc1 (stereo not drawn)	·	·	·	–	·	·	·	·	·	·	·
Cc1c(NC(=S)NC(=O)c2cccc(Cl)c2)c(=O)n(-c2ccccc2)n1C	–	–	–	13µM	–	–	–	–	–	–	–
CS(=O)(=O)c1nc([N+](=O)[O-])nn1CCCc1ccccc1	·	–	·	·	·	·	·	·	·	·	·
O=C(Nc1cccc([N+](=O)[O-])c1)c1ccc(-c2ccccc2)cc1	–	–	–	–	–	–	·	·	·	·	·
O=C(CNCC1CCCO1)NCc1ccco1 (stereo not drawn)	–	–	–	16µM	?	–	?	–	–	–	–
COc1ccc(CNC(=O)Cc2c(C)c3c(cc(C)c4c(C)c(C)oc43)oc2=O)cc1OC	·	–	·	·	–	·	·	·	·	·	·
c1ccc(-c2nn[nH]n2)nc1	–	–	–	7.9µM	–	–	–	–	–	–	–
O=C1CC(N2CCN(c3ccc(F)cc3)CC2)C(=O)N1Cc1cccs1 (stereo not drawn)	–	–	–	–	?	–	·	·	·	·	·
CC(CN1CCCC1)OC(=O)c1cccc(F)c1 (stereo not drawn)	–	–	–	18µM	?	–	–[10.4 µM]	–	–	–	–
O=C(O)c1cc2ncc(CCO)cn2n1	–	–	–	16µM	–	–	–	–	–	–	–
Cn1nc2sc3ccccc3n2c(=O)c1=O	–	–	–	–	–	–	·	·	·	·	·
CCCCNC(C)(C)[P+](=O)O	·	–	·	·	·	·	·	·	·	·	·
O=C1CCC/C(=N\NC(=O)c2ccc(CSc3cccc4cccnc34)cc2)C1	–	–	–	–	–	–	·	·	·	·	·
CC(C)[C@@H](OCc1ccccc1)[C@H](C)/C=N\O[C@@H](C)c1cn([C@@H]2COC[C@@H]2O)nn1	·	·	·	–[12.9 µM]	·	·	·	·	·	·	·
CCNC(=O)N1C(CC(=O)OCC)C(=O)NC2CCCCC21 (stereo not drawn)	–	?	–	–	–	–	·	·	·	·	·
Cc1cccc(C)c1NC(=O)c1ccc([N+](=O)[O-])s1	–	–	–	–	–	–	·	·	·	·	·
COc1cccc(CNC(=O)CSc2ccc(-c3sc(-c4ccccc4)nc3C)nn2)c1	·	–	·	·	–	·	·	·	·	·	·
COc1cc(OC)cc(C(=O)NCc2ccc3[nH]c(C)cc3c2)c1	–	–	–	–	?	–	·	·	·	·	·
O=C(O)c1ccc(/C=N/Nc2ccc(Cl)nn2)cc1	–	–	–	25µM	–	–	?	–	–	–	?
CC(C)[C@H](O)C1=CCCCC1=O	·	·	·	–	·	·	·	·	·	·	·
O=S1(=O)c2cccc3cccc(c23)N1Cc1ccc(-c2nnco2)cc1	–	–	–	–	–	–	·	·	·	·	·
